# Experimental data as given in PubChem BioAssay (NCATS).
# Where “and” joins values, the source holds several entries; their conditions need not be identical. Equal values may be shown once. Results filed as inconclusive are left out. Entries that show only a call come without a potency. More than one record can exist for a structure, and the calls need not agree. Calls of active or inactive are those of the source. Unless noted, calls come from the whole dose curve; as a rule, active = well fitted curve in the direction sought with a large enough effect; inconclusive = small, poorly fitted or top-dose-only effect, or another doubt; inactive = no such curve, though single readings can be large; an effect the other way counts as inactive or inconclusive.
# Experiments:
# [1] = molecular target: Cytochrome P450 1A2 (Homo sapiens) (UniProt P05177); assay: p450-cyp1a2 (AID 410; calls by dose curve; note: potency is the fitted concentration of half-maximal effect)
# Sequence of Cytochrome P450 1A2 (Homo sapiens) (P05177 whole entry, looked up): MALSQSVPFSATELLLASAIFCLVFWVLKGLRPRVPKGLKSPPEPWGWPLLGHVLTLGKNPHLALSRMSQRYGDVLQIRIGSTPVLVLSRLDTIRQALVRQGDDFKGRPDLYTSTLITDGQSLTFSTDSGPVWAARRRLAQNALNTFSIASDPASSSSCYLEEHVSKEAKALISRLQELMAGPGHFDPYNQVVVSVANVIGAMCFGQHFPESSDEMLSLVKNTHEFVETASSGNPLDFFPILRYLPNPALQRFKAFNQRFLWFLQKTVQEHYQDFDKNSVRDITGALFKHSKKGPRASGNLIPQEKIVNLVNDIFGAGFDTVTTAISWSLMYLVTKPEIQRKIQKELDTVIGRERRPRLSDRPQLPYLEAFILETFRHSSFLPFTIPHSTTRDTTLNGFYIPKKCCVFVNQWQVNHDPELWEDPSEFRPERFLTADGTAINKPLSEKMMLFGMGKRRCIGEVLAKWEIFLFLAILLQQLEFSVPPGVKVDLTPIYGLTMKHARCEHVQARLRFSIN
# Procedure, shortened: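 Read-out is luminescence from luciferin produced by CYP1A2 demethylation of Luciferin-ME (100uM, at Km). Detection reagent stopped the 60 min NADPH-dependent reaction; signals were normalized to 57 uM furafylline.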
# [2] = NFAT Signaling Pathway (AID 444; active = well fitted curve in either direction with a large enough effect, not every such curve was filed as active;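 note: carbachol stimulus at about its EC50 of 1 µM final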); details: Jurkat NFAT-bla M1, carbachol, beta-lactamase ratio, 5 h; at 17.2 µM (top of the series) unless noted
# Procedure, shortened: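 Jurkat cells carrying an NFAT-driven β-lactamase reporter and co-transfected muscarinic M1 receptor were treated with compound plus carbachol (1 uM final, an EC50 level) for 5 h at 37 °C. CCF4 loading followed for 1 h at RT; 460/530 nm ratio gave %activity.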
# [3] = molecular target: Glucocorticoid receptor (Homo sapiens) (UniProt P04150); assay: GR-GFP Redistribution (AID 450;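 active = compounds whose dose series gives a full or clear partial fitted curve of increased nuclear translocation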; note: potency is the fitted concentration of half-maximal effect)
# Sequence of Glucocorticoid receptor (Homo sapiens) (P04150 whole entry, looked up, the tested form may be a part): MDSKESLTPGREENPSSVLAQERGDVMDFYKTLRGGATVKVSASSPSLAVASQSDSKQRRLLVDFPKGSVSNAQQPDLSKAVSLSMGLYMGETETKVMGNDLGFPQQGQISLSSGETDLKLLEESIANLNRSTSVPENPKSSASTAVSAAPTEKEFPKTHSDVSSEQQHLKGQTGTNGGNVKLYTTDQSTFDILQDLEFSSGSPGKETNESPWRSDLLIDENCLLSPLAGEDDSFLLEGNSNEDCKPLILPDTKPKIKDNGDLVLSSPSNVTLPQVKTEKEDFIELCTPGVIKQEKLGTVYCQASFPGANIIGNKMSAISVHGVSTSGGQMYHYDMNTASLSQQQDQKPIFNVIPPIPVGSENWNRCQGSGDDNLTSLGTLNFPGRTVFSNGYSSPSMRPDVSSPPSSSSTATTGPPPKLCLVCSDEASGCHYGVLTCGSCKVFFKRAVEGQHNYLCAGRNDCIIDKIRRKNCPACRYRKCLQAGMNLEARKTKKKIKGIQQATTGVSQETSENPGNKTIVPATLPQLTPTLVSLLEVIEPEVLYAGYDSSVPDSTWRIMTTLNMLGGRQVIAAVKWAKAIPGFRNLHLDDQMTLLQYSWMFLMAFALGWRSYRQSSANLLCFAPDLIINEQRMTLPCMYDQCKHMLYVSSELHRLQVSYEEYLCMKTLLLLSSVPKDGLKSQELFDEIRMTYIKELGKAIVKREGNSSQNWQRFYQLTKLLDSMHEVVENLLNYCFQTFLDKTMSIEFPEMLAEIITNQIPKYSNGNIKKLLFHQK
# [4] = molecular target: Glucocorticoid receptor (Homo sapiens) (UniProt P04150); assay: GR-EFC Redistribution (AID 451; calls by dose curve; note: potency is the fitted concentration of half-maximal effect); details: CHO-K1 GR-EFC translocation, beta-gal luminescence, 2 h
# Procedure, shortened: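 CHO-K1 cells stably expressing nuclear-localized β-gal enzyme acceptor and GR fused C-terminally to the enzyme donor fragment; ligand-driven nuclear translocation restores β-gal by complementation. Compounds titrated up to 46 uM final, 2 h at 37 °C; luminescence read.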
# [5] = molecular target: Mitogen-activated protein kinase 10 (Mus musculus) (UniProt Q61831); assay: JNK3 AlphaScreen Assay (AID 530; active = well fitted curve in either direction with a large enough effect, not every such curve was filed as active;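 note: kinase came from lysate of stimulated human HepG2 cells; signal reports phosphorylation of biotinylated GST-cJun 1-79 at Ser73 with 10 µM ATP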)
# Procedure, shortened: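 Biotinylated GST-cJun(1-79) served as substrate for JNK3 in HepG2 lysates stimulated with IL-1beta and TNF-alpha. ATP was 10 uM final, pH 7.6. Ser73 phosphorylation was quantified by AlphaScreen (680 nm excitation).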
# [6] = molecular target: 3',5'-cyclic-AMP phosphodiesterase 4B (Homo sapiens) (UniProt Q07343); assay: qHTS Assay for Inhibitors of PDE-IV (AID 607; active = well fitted activation curve with a large enough effect in the main read-out, with a control signal flat, not every such curve was filed as active)
# Sequence of 3',5'-cyclic-AMP phosphodiesterase 4B (Homo sapiens) (Q07343 whole entry, looked up): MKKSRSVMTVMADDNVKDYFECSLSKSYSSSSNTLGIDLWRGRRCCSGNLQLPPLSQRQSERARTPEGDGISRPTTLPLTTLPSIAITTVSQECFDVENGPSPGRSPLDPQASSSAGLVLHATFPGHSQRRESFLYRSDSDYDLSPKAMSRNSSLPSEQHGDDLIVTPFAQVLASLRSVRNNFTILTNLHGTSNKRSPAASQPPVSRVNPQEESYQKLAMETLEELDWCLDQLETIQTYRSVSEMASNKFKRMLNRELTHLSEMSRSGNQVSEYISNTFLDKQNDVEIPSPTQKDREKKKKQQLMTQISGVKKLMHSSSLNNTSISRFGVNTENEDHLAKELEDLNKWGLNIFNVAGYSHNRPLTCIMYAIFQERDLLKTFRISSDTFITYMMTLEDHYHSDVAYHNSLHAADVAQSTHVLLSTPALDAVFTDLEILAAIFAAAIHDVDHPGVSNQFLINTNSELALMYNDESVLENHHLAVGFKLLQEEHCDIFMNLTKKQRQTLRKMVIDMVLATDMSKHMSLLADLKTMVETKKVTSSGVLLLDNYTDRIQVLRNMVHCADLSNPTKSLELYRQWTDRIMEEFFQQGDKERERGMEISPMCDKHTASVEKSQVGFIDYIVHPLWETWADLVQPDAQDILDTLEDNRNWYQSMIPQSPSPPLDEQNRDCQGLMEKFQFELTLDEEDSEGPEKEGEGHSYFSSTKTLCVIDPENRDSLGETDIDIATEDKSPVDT
# Procedure, shortened: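 ACTOne HEK293 cells carry a modified cAMP-gated CNG channel and express endogenous PDE4; plated 1000 cells/well, compounds up to 22.9 uM final. Membrane-potential dye fluorescence (ex 535/em 590) was read; parental cells received 10 uM forskolin + 100 uM RO 20-1724.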
# [7] = molecular target: Cytochrome P450 3A4 (Homo sapiens) (UniProt P08684); assay: qHTS Assay for Activators of Cytochrome P450 3A4 (AID 885); note: nearly all actives have a fitted effect of over 65% in size
# Sequence of Cytochrome P450 3A4 (Homo sapiens) (P08684 whole entry, looked up): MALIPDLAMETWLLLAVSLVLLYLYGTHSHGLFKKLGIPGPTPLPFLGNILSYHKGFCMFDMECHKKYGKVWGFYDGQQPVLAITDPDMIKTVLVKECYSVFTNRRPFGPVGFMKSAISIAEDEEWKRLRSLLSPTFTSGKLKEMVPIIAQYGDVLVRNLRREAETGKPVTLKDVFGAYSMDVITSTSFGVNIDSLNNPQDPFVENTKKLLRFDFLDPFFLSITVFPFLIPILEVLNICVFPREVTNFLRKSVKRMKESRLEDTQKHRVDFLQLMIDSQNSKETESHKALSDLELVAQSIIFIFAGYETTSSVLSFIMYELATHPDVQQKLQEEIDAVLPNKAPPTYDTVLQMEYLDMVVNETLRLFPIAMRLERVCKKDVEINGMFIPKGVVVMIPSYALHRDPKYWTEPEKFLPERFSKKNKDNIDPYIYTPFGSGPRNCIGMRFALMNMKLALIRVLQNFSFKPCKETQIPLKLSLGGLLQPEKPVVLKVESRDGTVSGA
# Procedure, shortened: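 CYP3A4 activity: Luciferin-PPXE O-dealkylation, 25uM substrate, 200mM KPO4, RT throughout. Read-out is luciferase luminescence; higher values reflect activation.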
# [8] = molecular target: Cytochrome P450 2D6 (Homo sapiens) (UniProt P10635); assay: qHTS Assay for Inhibitors and Substrates of Cytochrome P450 2D6 (AID 891);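 note: luciferin methyl ether substrate demethylated by CYP2D6 with NADPH regeneration; nearly all actives have a fitted effect of over 60% in size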
# Procedure, shortened: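 Luminescent read-out of luciferin formed by 5 nM human CYP2D6 demethylating 30 uM Luciferin-ME EGE (Km level) over 60 min at room temperature after NADPH regeneration addition. Data normalized to full inhibition by 1.43 uM quinidine.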
# [9] = qHTS Assay for Identification of Small Molecule Antagonists for Thrombopoietin (TPO) Signaling Pathway (AID 918); details: TPO-dependent cell signaling reporter, antagonist mode; note: potency is the fitted concentration of half-maximal effect; nearly all actives have a fitted effect of over 60% in size
# Procedure, shortened: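 Antagonist mode at EC50 TPO (26 pM) in IL-3-free medium; murine Ba/F3 cells with human TPO receptor and GPIIb-promoter luciferase, 24 hrs at 37 C before luminescent detection.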
# [10] = molecular target: Pyruvate kinase (Leishmania mexicana) (UniProt Q27686); assay: qHTS Validation Assay for Inhibitors of Leishmania Mexicana Pyruvate Kinase (AID 945)
# Sequence of Pyruvate kinase (Leishmania mexicana) (Q27686 2-499 E452W): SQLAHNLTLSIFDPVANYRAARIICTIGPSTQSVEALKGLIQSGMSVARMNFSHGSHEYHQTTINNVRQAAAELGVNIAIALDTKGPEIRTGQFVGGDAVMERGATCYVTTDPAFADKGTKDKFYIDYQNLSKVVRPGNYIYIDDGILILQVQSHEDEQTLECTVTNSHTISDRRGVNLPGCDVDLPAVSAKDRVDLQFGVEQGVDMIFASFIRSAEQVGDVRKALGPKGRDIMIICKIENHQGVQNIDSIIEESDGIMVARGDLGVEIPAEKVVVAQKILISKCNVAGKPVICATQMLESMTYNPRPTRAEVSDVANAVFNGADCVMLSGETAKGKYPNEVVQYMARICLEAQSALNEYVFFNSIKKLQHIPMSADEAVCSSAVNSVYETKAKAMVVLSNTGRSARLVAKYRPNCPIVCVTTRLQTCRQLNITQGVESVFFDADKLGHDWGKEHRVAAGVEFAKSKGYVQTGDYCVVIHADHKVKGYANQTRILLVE
# Procedure, shortened: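 Compounds are tested as eight-point concentration series. Reactions contain 0.2 nM LmPYK E451W, 0.5 mM PEP, 0.1 mM ADP, 7 mM MgCl2 and 50 mM KCl at pH 7.2, run 1 h at room temperature, then read by PKLight luminescence.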
# [11] = molecular target: Pyruvate kinase PKM (Homo sapiens) (UniProt P14618); assay: qHTS Assay for Activators of Human Muscle Pyruvate Kinase (AID 954; active = well fitted curve in the direction sought with a large enough effect, not every such curve was filed as active)
# Procedure, shortened: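 A coupled luminescent readout tracked ATP made from ADP by purified PKM2. Final conditions included 0.1 nM enzyme, PEP and ADP at 0.5 and 0.1 mM, pH 7.2 imidazole buffer with BSA, and a one-hour room-temperature reaction.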
# [12] = molecular target: Alpha-galactosidase A (Homo sapiens) (UniProt P06280); assay: Counterscreen for Glucocerebrosidase Inhibitors: qHTS Assay for Human alpha-Galactosidase at pH 4.5 (AID 992)
# Sequence of Alpha-galactosidase A (Homo sapiens) (P06280 whole entry, looked up): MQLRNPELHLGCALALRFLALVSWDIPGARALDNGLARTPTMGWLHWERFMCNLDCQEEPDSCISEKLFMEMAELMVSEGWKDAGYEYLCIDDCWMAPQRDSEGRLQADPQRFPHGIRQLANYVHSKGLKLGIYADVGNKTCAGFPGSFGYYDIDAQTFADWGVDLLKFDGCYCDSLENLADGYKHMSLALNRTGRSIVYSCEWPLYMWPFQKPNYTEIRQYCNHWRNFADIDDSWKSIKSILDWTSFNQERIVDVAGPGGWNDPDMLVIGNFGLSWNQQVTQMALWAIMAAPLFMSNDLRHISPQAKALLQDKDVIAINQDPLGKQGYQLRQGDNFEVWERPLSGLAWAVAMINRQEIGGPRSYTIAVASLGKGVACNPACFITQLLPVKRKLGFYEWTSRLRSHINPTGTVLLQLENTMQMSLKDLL
# Procedure, shortened: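 Citrate buffer pH 4.5, Tween-20 0.005%. Enzyme 2 nM, substrate 80 uM, 20 min RT. Stop pH 10. Fluorescence Ex 365/Em 440. AC50 by Hill fit.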
# [13] = molecular target: alpha-glucosidase (Oryza sativa, rice) (UniProt Q653V4); assay: Counterscreen for Glucocerebrosidase Inhibitors: qHTS Assay for Rice alpha-Glucosidase at pH 5.0 (AID 997)
# Procedure, shortened: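 Endpoint fluorogenic assay at pH 5.0: compounds (0.7 nM to 77 uM) titrated against 4 nM rice enzyme and 400 uM 4-MU-alpha-glucoside for 20 min at room temperature; NaOH/glycine stop, read ex 365/em 440 nm, Hill-fitted AC50.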
# [14] = molecular target: ATP-dependent 6-phosphofructokinase (Trypanosoma brucei brucei) (UniProt O15648); assay: qHTS Assay to Find Inhibitors of T. brucei phosphofructokinase: hit validation (AID 492961);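 note: luminescence reports ADP formed as PFK phosphorylates fructose-6-phosphate with ATP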
# Sequence of ATP-dependent 6-phosphofructokinase (Trypanosoma brucei brucei) (O15648 whole entry, looked up): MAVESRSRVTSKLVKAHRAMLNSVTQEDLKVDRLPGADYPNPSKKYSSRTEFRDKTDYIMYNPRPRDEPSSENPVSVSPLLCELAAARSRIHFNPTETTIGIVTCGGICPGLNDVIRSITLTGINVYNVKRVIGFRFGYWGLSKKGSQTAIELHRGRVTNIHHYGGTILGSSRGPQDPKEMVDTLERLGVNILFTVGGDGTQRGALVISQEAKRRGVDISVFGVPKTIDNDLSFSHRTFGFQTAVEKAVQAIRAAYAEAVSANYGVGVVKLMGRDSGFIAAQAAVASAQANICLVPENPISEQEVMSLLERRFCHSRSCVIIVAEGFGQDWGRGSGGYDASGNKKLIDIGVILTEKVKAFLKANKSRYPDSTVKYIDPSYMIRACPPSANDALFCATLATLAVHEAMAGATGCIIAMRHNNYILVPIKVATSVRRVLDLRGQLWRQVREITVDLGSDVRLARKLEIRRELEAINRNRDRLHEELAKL
# Procedure, shortened: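 Reaction: 0.1 M triethanolamine pH 8.0, 5 mM MgCl2, F6P 0.5 mM, ATP 0.1 mM, PFK 1.25 nM, 45 min RT. Read-out: ADP-Glo luminescence. Analysis: concentration-response fits, classed by r2 and efficacy.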
# [15] = molecular target: Ubiquitin carboxyl-terminal hydrolase 1 (Homo sapiens) (UniProt O94782); assay: Inhibitors of USP1/UAF1: Pilot qHTS (AID 504865);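 note: rhodamine fluorescence freed from ubiquitin-rhodamine substrate followed over time; top concentration of the series differs between compounds; nearly all actives have a fitted effect of over 35% in size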
# Sequence of Ubiquitin carboxyl-terminal hydrolase 1 (Homo sapiens) (O94782 whole entry, looked up): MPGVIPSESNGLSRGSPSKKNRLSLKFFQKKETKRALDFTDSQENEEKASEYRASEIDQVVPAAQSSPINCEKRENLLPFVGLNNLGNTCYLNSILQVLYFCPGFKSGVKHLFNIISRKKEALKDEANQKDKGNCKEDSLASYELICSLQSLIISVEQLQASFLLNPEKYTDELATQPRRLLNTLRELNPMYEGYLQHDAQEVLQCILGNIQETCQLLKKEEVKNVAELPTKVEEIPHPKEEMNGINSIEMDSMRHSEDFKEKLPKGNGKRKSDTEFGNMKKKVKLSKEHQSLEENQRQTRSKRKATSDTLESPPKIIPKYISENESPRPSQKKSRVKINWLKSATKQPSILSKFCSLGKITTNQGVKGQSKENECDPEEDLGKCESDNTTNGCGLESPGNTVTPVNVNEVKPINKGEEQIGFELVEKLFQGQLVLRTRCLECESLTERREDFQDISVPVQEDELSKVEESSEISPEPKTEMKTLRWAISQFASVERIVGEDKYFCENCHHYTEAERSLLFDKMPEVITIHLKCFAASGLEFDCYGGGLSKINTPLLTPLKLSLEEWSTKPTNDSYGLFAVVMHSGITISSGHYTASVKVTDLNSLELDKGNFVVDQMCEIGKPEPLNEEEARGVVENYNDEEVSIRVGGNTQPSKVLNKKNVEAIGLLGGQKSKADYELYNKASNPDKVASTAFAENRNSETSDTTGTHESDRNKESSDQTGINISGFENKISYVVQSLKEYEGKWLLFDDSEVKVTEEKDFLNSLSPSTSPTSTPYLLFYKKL
# Procedure, shortened: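 Enzyme-free wells gave the negative control, while test wells held 1nM USP1/UAF1 preincubated with compound for 15 min at room temperature. Ub-Rho at 150nM final started the reaction, and fluorescence at 480/540 nm was recorded kinetically.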
# [16] = molecular target: Luciferin 4-monooxygenase (Photinus pyralis) (UniProt P08659); assay: Biochemical firefly luciferase enzyme assay for NPC (AID 624030);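 note: purified P. pyralis luciferase at 10 nM with luciferin and ATP substrate; nearly all actives have a fitted effect of over 70% in size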
# Procedure, shortened: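 Counter-screen for direct inhibition of the luciferase enzyme by approved-drug library compounds, run at 10 nM enzyme in 50 mM Tris acetate (final). Luminescence was read within 5 min of enzyme-buffer addition and normalized to PTC124 versus DMSO (0%).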
# [17] = S16 Schwann cell PMP22 intronic element firefly luciferase assay (AID 624032); note: potency is the fitted concentration of half-maximal effect; nearly all actives have a fitted effect of over 30% in size
# Procedure, shortened: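 Rat S16 Schwann cells stably carrying a PMP22 intronic element-driven Fluc reporter were seeded overnight, then exposed to compounds for 24 h at 37 °C. Luminescence was normalized to PTC124 (positive control) and DMSO (0% activity).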
# [18] = qHTS profiling for inhibitors of Plasmodium falciparum proliferation (AID 504749); note: nearly all actives have a fitted effect of over 60% in size; note: potency is the fitted concentration of half-maximal effect; details: P. falciparum in erythrocytes, SYBR Green DNA, 72 h; at 28.7 µM (top of the series); parasite line B
# Procedure, shortened: (§1)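 Fluorescence of SYBR Green-bound parasite DNA, read at 485/535 nm, served as the growth measure. Infected erythrocytes were cultured with compound 72 h; artemisinin (0.29 uM) and DMSO wells defined the normalization range.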
# AS120 = assay: as above; details: P. falciparum in erythrocytes, SYBR Green DNA, 72 h; series mostly up to 28.7 µM
# Procedure, shortened: as §1
# ATS95 = assay: as above; details: P. falciparum in erythrocytes, SYBR Green DNA, 72 h; series mostly up to 28.7 µM
# Procedure, shortened: as §1
# CP185 = assay: as above; details: P. falciparum in erythrocytes, SYBR Green DNA, 72 h; series mostly up to 28.7 µM
# Procedure, shortened: as §1
# CP192 = assay: as above; details: P. falciparum in erythrocytes, SYBR Green DNA, 72 h; series mostly up to 28.7 µM
# Procedure, shortened: as §1
# CP201 = assay: as above; details: P. falciparum in erythrocytes, SYBR Green DNA, 72 h; series mostly up to 28.7 µM
# Procedure, shortened: as §1
# CP203 = assay: as above; details: P. falciparum in erythrocytes, SYBR Green DNA, 72 h; series mostly up to 28.7 µM
# Procedure, shortened: as §1
# CP211 = assay: as above; details: P. falciparum in erythrocytes, SYBR Green DNA, 72 h; series mostly up to 28.7 µM
# Procedure, shortened: as §1
# CP238 = assay: as above; details: P. falciparum in erythrocytes, SYBR Green DNA, 72 h; series mostly up to 28.7 µM
# Procedure, shortened: as §1
# CP247 = assay: as above; details: P. falciparum in erythrocytes, SYBR Green DNA, 72 h; series mostly up to 28.7 µM
# Procedure, shortened: as §1
compound,measurement,setting,value
C=C1C(=O)O[C@@H]2[C@@H]1CC/C(C)=C\CC[C@@]1(C)O[C@H]21,Potency,[1],inactive and 12.6 µM (active)
same,"activity change, negative = inhibition",[2],-121% (active)
same,Potency,[3],> 46 µM (inactive) and > 20.6 µM (inactive)
same,Potency,[4],> 46 µM (inactive) and > 20.6 µM (inactive)
same,Potency,[5],inactive
same,Potency,[6],inactive
same,Potency,[7],inactive
same,Potency,[8],inactive
same,Potency,[9],10 µM (active)
same,Potency,[10],inactive
same,outcome,[11],inactive
same,outcome,[12],inactive
same,outcome,[13],inactive
same,Potency,[14],inactive
same,Potency,[15],inactive
same,Potency,[16],inactive
same,Potency,[17],32.2 µM (active)
same,"activity, negative = inhibition",[18],-27.2% (inactive)
same,Potency,AS120,inactive
same,Potency,ATS95,inactive
same,Potency,CP185,inactive
same,Potency,CP192,inactive
same,Potency,CP201,inactive
same,Potency,CP203,inactive
same,Potency,CP211,inactive
same,Potency,CP238,inactive
same,Potency,CP247,5.01 µM (active)
